Data published in PubChem BioAssay AID652061 (Broad Institute, 2013).
This is one part of the list. Calls of active or inactive are those of the source.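 Rule for the calls: active = signal increase whose fitted curve reaches an absolute level of 40 at a concentration under 10 µM; inactive = activity opposite to the expected increase, or the rest.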

Test: enhancers of UUG start codon usage in yeast, dose response, S. cerevisiae, UUG firefly luciferase, cherry-pick, set 2 (AID 652061);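 note: 0% = median DMSO signal and 100% = twice the DMSO signal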
Conditions: max activity: measured here: max activity, test 2, at 38 µM, test 2, stronger effect = higher value unless noted

Row | SMILES | max activity | outcome
1 | CCc1cccc(C)c1N(C(=O)Cn1c(CO)nc2ccccc21)C(C)COC (configuration not stated) | 6.66% [measured here: max activity, test 2, at 12 µM, test 2, stronger effect = higher value] | inactive
2 | CC(=O)Nc1ccccc1-c1cn(CC(=O)N2CCOCC2)nn1 | 8.61% [at 75 µM, test 1, stronger effect = higher value] (inactive) | –
3 | O=C(C1CCC1)N1C[C@H]2[C@@H](c3ccccc31)[C@@H](CO)N2C(=O)c1ccccc1F | 6.68% [at 0.035 µM, test 1, stronger effect = higher value] (inactive) | –
4 | COc1ccc(NC(=O)N(C)C[C@H]2OCCCC[C@@H](C)Oc3ccc(NC(=O)NC4CCCCC4)cc3C(=O)N([C@@H](C)CO)C[C@H]2C)cc1 | 8.38% [at 26 µM, test 1, stronger effect = higher value] (inactive) | –
5 | CCOC(=O)C(=Cc1ccccc1OC)C(=O)OCC | 9.08% [measured here: max activity, test 2, at 0.15 µM, test 2, stronger effect = higher value] | inactive
6 | O=C(N[C@H]1CC[C@@H](CCNS(=O)(=O)Cc2ccccc2)O[C@H]1CO)c1ccccc1F | 8.33% [at 0.035 µM, test 1, stronger effect = higher value] (inactive) | –
7 | COc1ccc(CCN2C(=O)[C@@]3(Cc4ccccc42)c2ccccc2C(=O)N(Cc2ccccc2C(F)(F)F)[C@H]3c2ccc(CO)cc2)cc1 | 5.62% [at 26 µM, test 1, stronger effect = higher value] (inactive) | –
8 | C[C@@H]1CN([C@@H](C)CO)S(=O)(=O)c2ccc(C#Cc3ccc(F)cc3)cc2O[C@H]1CN(C)C(=O)NC1CCCC1 | 10% [at 2.85 µM, test 1, stronger effect = higher value] (inactive) | –
9 | C#CCSc1nnc(-c2sc3ccccc3c2Cl)o1 | 6.33% [measured here: max activity, test 2, at 0.46 µM, test 2, stronger effect = higher value] | inactive
10 | c1ccc(-n2cccc2)c(N2CCCCC2)c1 | 8.5% [measured here: max activity, test 2, at 0.05 µM, test 2, stronger effect = higher value] | inactive
11 | O=C1N=C(N2CCc3ccccc3C2)S/C1=C\c1ccc(O)cc1 | 7.99% [measured here: max activity, test 2, at 12 µM, test 2, stronger effect = higher value] | inactive
12 | Cc1ccc(F)cc1NC(=O)Cc1nn(C)c(=O)c2ccccc12 | -14.8% [measured here: max activity, test 2, at 12 µM, test 2, stronger effect = higher value] | inactive
13 | O=C(COc1ccc(Cl)cc1)NCc1nnc(SCC(=O)NCC2CCCO2)o1 (configuration not stated) | -8.21% [measured here: max activity, test 2, at 0.15 µM, test 2, stronger effect = higher value] | inactive
14 | Cc1c(Nc2cc(N3CCCC(C)C3)c3nonc3c2[N+](=O)[O-])c(=O)n(-c2ccccc2)n1C (configuration not stated) | 9.02% | inactive
15 | CC1CCCN(S(=O)(=O)c2ccc(N(C(=O)c3cnccn3)C(C(=O)NC3CCCCC3)c3cccs3)cc2)C1 (configuration not stated) | -8.84% [measured here: max activity, test 2, at 0.05 µM, test 2, stronger effect = higher value] | inactive
16 | CC1CCC(NC(=O)C2c3ccccc3C(=O)N2Cc2ccc3c(c2)OCO3)CC1 (configuration not stated) | -4.01% | inactive
17 | COCCCNC(=O)Cn1cc(C(=O)C2CC2)c2ccccc21 | -7.83% [measured here: max activity, test 2, at 1.35 µM, test 2, stronger effect = higher value] | inactive
18 | C[C@@H]1CN([C@@H](C)CO)C(=O)c2cc(Br)cnc2O[C@@H]1CN(C)C(=O)C1CCCCC1 | -6.87% [at 0.9 µM, test 1, stronger effect = higher value] (inactive) | –
19 | Cc1onc(-c2ccc(Cl)cc2)c1-c1ccnn1S(=O)(=O)c1ccc(Cl)cc1 | 13.9% | inactive
20 | CC(C)C#Cc1ccc2c(c1)O[C@@H](CN(C)C(=O)CN(C)C)[C@@H](C)CN([C@H](C)CO)S2(=O)=O | -9.02% [at 0.3 µM, test 1, stronger effect = higher value] (inactive) | –
21 | CN1CCN(C(=O)/C(=C\c2cccs2)NC(=O)c2cccs2)CC1 | 13.1% | inactive
22 | O=C(c1cccnc1)N1C[C@H]2[C@@H](c3ccccc31)[C@H](CO)N2C(=O)C1CC1 | 24.4% [at 0.035 µM, test 1, stronger effect = higher value] (inactive) | –
23 | CC(=O)N1CC(=O)N(CC(=O)Nc2ccc(Br)cc2)C1=S | 9.59% [measured here: max activity, test 2, at 1.35 µM, test 2, stronger effect = higher value] | inactive
